# Test results as given in the supplement of paper PMC7726561.
# Biological target: HLA-C*04:01
# Assay: thermal melting temperature (Tm) of peptide-HLA complex; higher = more thermostable pHLA complex
# Procedure: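 Endogenous HLA-C*04:01 ligands were detected in the thermostability assays of both the C1R-A*02:01 and C1R-B*07:02 lines. Lysates were heated 10 min at 37-73 °C and pHLA immunoprecipitated with W6/32. Peptides were quantified by DIA-MS and Tm was taken from a logistic sigmoid fit.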
Sequence,thermal melting temperature (C1R-A*02:01),thermal melting temperature (C1R-B*07:02)
FYEPQKGSIYL,60.5 °C,62.1 °C
VYDPSLKTLL,52.3 °C,52.4 °C
VFDKTLAEL,58.9 °C,59.1 °C
AFDLSQVLF,56.1 °C,56.5 °C
FFEEFGKL,44.3 °C,46.5 °C
TFDVSILTI,44.9 °C,47.2 °C
YFDDLKGEM,57.9 °C,59.4 °C
RFDESMQVF,55.9 °C,58.5 °C
IFDQSGTYL,53.4 °C,56.4 °C
VFDVTAPNTF,56.1 °C,61.1 °C
QYDEAVAQF,56.7 °C,59.2 °C
IYDEVVKL,54.3 °C,51.6 °C
IFDRVLTEL,51.3 °C,54.7 °C
VFDTAIAHL,59 °C,58.7 °C
NFDDIKNGL,52.1 °C,50.4 °C
NFDNILNSF,56.8 °C,58.7 °C
IFDGNVAHI,59.7 °C,59 °C
TFDLTVVSY,53.5 °C,61.8 °C
VLDDKDYFL,57 °C,42.4 °C
LYDLVTEKM,56.2 °C,60.7 °C
NYDEHISNF,44.8 °C,48.9 °C
FLDLTEQEF,59.8 °C,60.6 °C
MPDDLLTTL,53.1 °C,63.4 °C
SWDIVVQRV,46.9 °C,49 °C
